Test results as given in PubChem BioAssay.
Calls of active or inactive are those of the source.

Experiments:
[1] = tested on: Plasmodium falciparum Sir2 (PF13_0152, Sir2A); assay: Plasmodium falciparum Sir2A binding compounds – biochemical, small-molecule microarray, 635 nm fluorescence, primary screen (AID 1098); conditions: fluorescence 635 nm, higher = more signal;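 also: score merges spot fluorescence intensity with its signal-to-noise ratio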
[2] = probe aDKK1 binding to arrayed compounds – biochemical, biotinylated probe, 635/667 nm fluorescence, primary screen (AID 1099); conditions: small-molecule microarray, higher = more signal;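 also: score merges 667nm spot fluorescence with signal to noise across triplicate slides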
[3] = probe aCHRDL2 binding to arrayed compounds – biochemical, biotinylated probe, 635/667 nm fluorescence, primary screen (AID 1100); conditions: small-molecule microarray, higher = more signal
[4] = change in splice reporter luminescence, either direction, cell-based, HEK293, spliceosome inhibition project, primary screen (AID 1101); conditions: HEK293 splicing luciferase reporter, 24 h, higher = more signal, called active from +8 up or from −8 down;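 also: HEK293 cells carrying a splicing-competent luciferase reporter gene; test concentration not given here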
[5] = target: Fibroblast growth factor 10 (Homo sapiens) (UniProt O15520); assay: compounds binding fibroblast growth factor 10 – biochemical, small-molecule microarray, 635 nm fluorescence, primary screen (AID 1102); conditions: FGF10 binding, fluorescence 635 nm, higher = more signal
[6] = tested on: glycogen synthase kinase-3 (GSK3A per assay name; protocol says GSK3B); assay: compounds binding glycogen synthase kinase-3 – biochemical, small-molecule microarray, 635 nm fluorescence, GSK3A, primary screen (AID 1103); conditions: fluorescence 635 nm, higher = more signal; also: the record names both GSK3A and GSK3B
[7] = target: Epidermal growth factor receptor (Homo sapiens) (UniProt P00533); assay: compounds binding epidermal growth factor receptor – biochemical, small-molecule microarray, 635 nm fluorescence, primary screen (AID 1104); conditions: EGFR binding, higher = more signal;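 also: score merges 667 nm emission intensity with spot signal to noise over triplicate slides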
[8] = target: Follistatin-related protein 3 (Homo sapiens) (UniProt O95633); assay: compounds binding follistatin-related protein 3 – biochemical, small-molecule microarray, 635 nm fluorescence, primary screen (AID 1105); conditions: FSTL3 binding, higher = more signal;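 also: score merges emission near 667 nm and signal to noise per printed spot across three slides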
[9] = target: Dickkopf-related protein 1 (Homo sapiens) (UniProt O94907); assay: small molecules binding DKK1 protein – biochemical, small-molecule microarray, 635 nm fluorescence scan, primary screen (AID 1106); conditions: higher = more signal;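 also: score merges emission near 667 nm with signal to noise over three replicate slides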
[10] = tested on: Inhibin beta A chain (activin A); assay: small molecules binding activin A – biochemical, small-molecule microarray, 635 nm fluorescence scan, primary screen (AID 1107); conditions: INHBA, higher = more signal;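 also: mouse activin A protein probed at 4.33 µg/mL on printed slides; score merges bound-protein fluorescence near 667 nm with spot signal-to-noise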
[11] = tested on: Human papillomavirus type 1a protein E7 (residues 44-93); assay: small molecules binding HPV E7 44-93 – biochemical, small-molecule microarray, residues 44-93, 635 nm fluorescence, primary screen (AID 1108); conditions: fluorescence 635 nm, higher = more signal;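 also: E7 fragment applied at 1 µg/mL in TBST for 1 h at 4 C; score combines spot fluorescence with its signal to noise ratio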
[12] = hepatitis C replication reporter changes, two-sided – Huh7 cells, luciferase reporter, HCV replication inhibitor project, primary screen (AID 1109); conditions: Huh7 HCV replicon luciferase reporter, 48 h; higher = more signal;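 also: huh7 hepatoma cells harbouring a luciferase neomycin HCV replicon reporter; luciferase luminescence as measure of HCV replicon replication; test concentration not given here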
[13] = target: Left-right determination factor 2 (Homo sapiens) (UniProt O00292); assay: small molecules binding LEFTY2 protein – biochemical, small-molecule microarray, 635 nm fluorescence scan, primary screen (AID 1110); conditions: higher = more signal
[14] = target: Calmodulin-1 (Homo sapiens) (UniProt P0DP23); assay: small molecules binding calmodulin-1 with EGTA – biochemical, small-molecule microarray, Cy5-labelled CALM1, profiling panel (AID 1111); conditions: Cy5-CALM1 binding fluorescence, higher = more signal;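 also: labelled calmodulin applied in Tris saline Tween buffer holding calcium plus EGTA and DTT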
[15] = target: Calmodulin-1 (Homo sapiens) (UniProt P0DP23); assay: small molecules binding Ca-loaded calmodulin-1 – biochemical, small-molecule microarray, Cy5-labelled CALM1, plus calcium, artefact control for SMM control-protein annotation, profiling panel (AID 1112); conditions: Cy5-CALM1 binding fluorescence, higher = more signal;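 also: score merges spot fluorescence with signal to noise from triplicate slides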
[16] = probe aWnt5a binding to arrayed compounds – biochemical, biotinylated probe, 635/667 nm fluorescence, primary screen (AID 1113); conditions: small-molecule microarray, higher = more signal;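 also: score merges 667 nm fluorescence intensity with signal-to-noise per printed feature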
[17] = probe aShh binding to arrayed compounds – biochemical, biotinylated probe, 635/667 nm fluorescence, primary screen (AID 1114); conditions: small-molecule microarray, higher = more signal;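 also: probe is biotin-labelled aShh protein from a stem cell growth factor screen; measures binding of labelled protein to compounds printed on the slide; score merges feature fluorescence at 667 nm with signal-to-noise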
[18] = probe aNog binding to arrayed compounds – biochemical, biotinylated probe, 635/667 nm fluorescence, primary screen (AID 1115); conditions: small-molecule microarray, higher = more signal;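 also: probe is biotinylated aNog protein used at 0.15 µg/mL for 1 h at 4 C; z-score combines 667 nm fluorescence of each spot with its signal to noise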
[19] = target: Torsin-1A-interacting protein 1 (Homo sapiens) (UniProt Q5JTV8); assay: compound microarray binding of lysate hLAP1 – cell lysate, small-molecule microarray, COS7 lysate, 635/667 nm fluorescence, primary screen (AID 1116); conditions: 635 nm fluorescence, higher = more signal
[20] = target: Alpha-bungarotoxin (Bungarus multicinctus) (UniProt P60615); assay: compounds binding labelled alpha-BTX control protein – biochemical, small-molecule microarray, Alexa647 label, 635/667 nm fluorescence, artefact control for SMM control protein annotation, profiling panel (AID 1117); conditions: alpha-BTX-A647 binding fluorescence, higher = more signal
Sequence of Alpha-bungarotoxin (Bungarus multicinctus) (P60615 whole entry, looked up): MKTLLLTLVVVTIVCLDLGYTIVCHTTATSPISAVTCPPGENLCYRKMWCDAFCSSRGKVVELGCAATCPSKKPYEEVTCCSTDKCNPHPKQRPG

Sequence of Epidermal growth factor receptor (Homo sapiens) (P00533 whole entry, looked up): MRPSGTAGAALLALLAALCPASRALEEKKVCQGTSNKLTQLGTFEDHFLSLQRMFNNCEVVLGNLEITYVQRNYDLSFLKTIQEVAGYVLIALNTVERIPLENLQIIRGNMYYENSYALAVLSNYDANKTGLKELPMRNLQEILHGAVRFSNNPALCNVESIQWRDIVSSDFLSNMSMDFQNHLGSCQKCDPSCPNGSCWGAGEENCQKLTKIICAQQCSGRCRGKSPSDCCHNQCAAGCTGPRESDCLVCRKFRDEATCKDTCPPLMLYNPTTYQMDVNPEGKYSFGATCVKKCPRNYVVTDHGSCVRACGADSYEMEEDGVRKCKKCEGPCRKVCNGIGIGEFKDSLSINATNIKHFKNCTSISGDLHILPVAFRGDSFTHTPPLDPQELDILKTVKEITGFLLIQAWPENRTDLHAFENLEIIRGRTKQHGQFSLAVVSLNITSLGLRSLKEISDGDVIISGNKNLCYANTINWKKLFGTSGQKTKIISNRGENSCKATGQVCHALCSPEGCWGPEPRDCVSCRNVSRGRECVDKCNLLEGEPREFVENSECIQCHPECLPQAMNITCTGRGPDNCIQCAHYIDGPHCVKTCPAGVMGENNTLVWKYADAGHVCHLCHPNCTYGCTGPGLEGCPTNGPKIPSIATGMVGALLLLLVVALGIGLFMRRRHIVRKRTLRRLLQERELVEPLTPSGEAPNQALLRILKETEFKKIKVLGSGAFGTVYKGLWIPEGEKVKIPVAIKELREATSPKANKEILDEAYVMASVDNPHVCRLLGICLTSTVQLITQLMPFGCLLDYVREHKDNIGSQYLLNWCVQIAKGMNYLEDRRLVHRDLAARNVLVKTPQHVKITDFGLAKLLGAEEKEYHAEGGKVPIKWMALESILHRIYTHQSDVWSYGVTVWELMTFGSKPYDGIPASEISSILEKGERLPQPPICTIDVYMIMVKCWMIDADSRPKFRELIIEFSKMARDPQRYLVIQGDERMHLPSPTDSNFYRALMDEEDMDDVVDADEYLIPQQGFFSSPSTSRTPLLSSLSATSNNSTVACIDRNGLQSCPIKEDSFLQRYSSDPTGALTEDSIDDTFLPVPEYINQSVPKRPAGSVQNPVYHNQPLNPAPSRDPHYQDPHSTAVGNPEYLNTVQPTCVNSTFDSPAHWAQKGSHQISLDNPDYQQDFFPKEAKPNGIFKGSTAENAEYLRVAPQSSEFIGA
Sequence of Left-right determination factor 2 (Homo sapiens) (O00292 whole entry, looked up): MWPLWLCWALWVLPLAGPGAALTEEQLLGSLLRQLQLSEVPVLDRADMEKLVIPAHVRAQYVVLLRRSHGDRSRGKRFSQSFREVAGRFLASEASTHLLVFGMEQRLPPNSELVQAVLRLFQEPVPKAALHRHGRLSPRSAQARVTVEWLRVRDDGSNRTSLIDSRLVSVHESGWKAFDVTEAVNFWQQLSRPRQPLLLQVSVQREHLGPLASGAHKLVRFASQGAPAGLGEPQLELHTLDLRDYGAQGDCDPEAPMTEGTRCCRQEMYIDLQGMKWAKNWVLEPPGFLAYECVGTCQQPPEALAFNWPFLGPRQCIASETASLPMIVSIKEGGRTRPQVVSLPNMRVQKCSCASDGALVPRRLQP
Sequence of Torsin-1A-interacting protein 1 (Homo sapiens) (Q5JTV8 whole entry, looked up): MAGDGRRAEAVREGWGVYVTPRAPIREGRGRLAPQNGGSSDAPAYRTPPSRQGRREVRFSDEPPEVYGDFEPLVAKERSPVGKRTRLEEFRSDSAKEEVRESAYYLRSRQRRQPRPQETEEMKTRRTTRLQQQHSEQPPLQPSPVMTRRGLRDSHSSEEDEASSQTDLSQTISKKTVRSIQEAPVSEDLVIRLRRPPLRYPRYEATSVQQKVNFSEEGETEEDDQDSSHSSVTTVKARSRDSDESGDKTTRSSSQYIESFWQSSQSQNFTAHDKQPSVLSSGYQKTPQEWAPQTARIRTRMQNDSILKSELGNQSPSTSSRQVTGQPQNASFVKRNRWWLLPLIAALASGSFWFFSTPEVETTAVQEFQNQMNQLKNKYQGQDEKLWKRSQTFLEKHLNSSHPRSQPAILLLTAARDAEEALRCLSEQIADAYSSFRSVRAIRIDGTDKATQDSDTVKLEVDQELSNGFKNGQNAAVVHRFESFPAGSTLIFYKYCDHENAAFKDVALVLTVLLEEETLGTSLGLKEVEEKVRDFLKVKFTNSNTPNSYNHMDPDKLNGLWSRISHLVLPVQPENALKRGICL
Sequence of Follistatin-related protein 3 (Homo sapiens) (O95633 whole entry, looked up): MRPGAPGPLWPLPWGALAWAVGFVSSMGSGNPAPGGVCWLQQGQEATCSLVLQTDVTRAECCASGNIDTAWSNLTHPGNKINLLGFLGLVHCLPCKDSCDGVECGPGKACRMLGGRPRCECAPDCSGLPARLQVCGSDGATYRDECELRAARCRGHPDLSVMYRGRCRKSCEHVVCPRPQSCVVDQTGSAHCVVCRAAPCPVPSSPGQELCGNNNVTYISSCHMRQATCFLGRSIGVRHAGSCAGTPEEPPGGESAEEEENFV
Sequence of Dickkopf-related protein 1 (Homo sapiens) (O94907 whole entry, looked up): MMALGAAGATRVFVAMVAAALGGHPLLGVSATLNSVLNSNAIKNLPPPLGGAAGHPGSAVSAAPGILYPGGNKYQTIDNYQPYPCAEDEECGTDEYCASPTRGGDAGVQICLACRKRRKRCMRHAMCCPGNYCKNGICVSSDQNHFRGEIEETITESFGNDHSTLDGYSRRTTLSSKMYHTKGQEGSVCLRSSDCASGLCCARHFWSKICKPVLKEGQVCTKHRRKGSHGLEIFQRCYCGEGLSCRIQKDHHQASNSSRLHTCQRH
Sequence of Fibroblast growth factor 10 (Homo sapiens) (O15520 whole entry, looked up): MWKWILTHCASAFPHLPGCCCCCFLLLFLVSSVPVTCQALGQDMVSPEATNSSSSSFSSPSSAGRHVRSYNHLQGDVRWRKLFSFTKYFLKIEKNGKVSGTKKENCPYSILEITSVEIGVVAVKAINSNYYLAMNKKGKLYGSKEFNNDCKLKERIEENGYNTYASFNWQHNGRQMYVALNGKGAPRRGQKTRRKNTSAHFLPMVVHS

Row | SMILES | composite z-score [1] | composite z-score [2] | composite z-score [3] | z-score [4] | composite z-score [5] | composite z-score [6] | composite z-score [7] | composite z-score [8] | composite z-score [9] | composite z-score [10] | composite z-score [11] | z-score [12] | composite z-score [13] | composite z-score [14] | composite z-score [15] | composite z-score [16] | composite z-score [17] | composite z-score [18] | composite z-score [19] | composite z-score [20]
1 | C=CC[C@]1(C(=O)NCCCOC)N=C(c2ccc(OCCCO)cc2)O[C@H]1c1ccccc1CN=[N+]=[N-] | 1.17 | 1.45 | 1.17 | 0.822 (inactive) | 0.944 | 1.22 | 0.0673 | 0.612 | 0.496 | 1.21 | 0.091 | -2.09 | 0.593 | 2.12 | 0.988 | 0.0509 | 0.228 | 1.53 | 1.95 | 1.14
2 | CC1(C)[C@@H]2CC(C(O)C3C=CC4C(=O)N(c5ccccc5)C(=O)C4N3Nc3ccc([N+](=O)[O-])cc3)=C[C@H]1C2 (stereo not given in full) | 0.966 | 0.217 | 0.648 | -0.547 (inactive) | 1.11 | 1.34 | 0.604 | 1.38 | -0.104 | 0.482 | 1.4 | -1.56 | 0.492 | 1.69 | 0.691 | 0.0718 | 0.0326 | 0.902 | 0.561 | 1.67
3 | C=CCOC(=O)[C@H]1[C@@H]2C(=O)O[C@@H](c3ccccc3)[C@@H](c3ccccc3)N2[C@@H](c2ccc(OCCOC(=O)[C@H]3C[C@H]4C(=O)N[C@@H](CCCCNC(C)=O)C(=O)N4[C@H]3c3ccc(O)cc3)cc2)[C@]12C(=O)Nc1ccc(I)cc12 | 1.33 | -0.182 | -0.717 | -0.0027 (inactive) | 0.707 | 1.11 | 0.506 | 1.26 | 0.667 | 1.02 | 0.804 | -3.26 | 0.418 | 0.124 | -0.732 | -0.0236 | 0.123 | -0.238 | 0.612 | 0.963
4 | COc1ccc(/C=C/C=O)cc1 | -0.166 | -0.201 | -0.32 | -0.903 (inactive) | 0.188 | 0.0929 | -0.0607 | 0.679 | 0.406 | 0.664 | -0.15 | 0.788 | 0.0844 | -1.14 | -0.732 | -0.228 | -0.253 | 0.148 | 0.0921 | -0.117
5 | C=CCOC(=O)[C@H]1[C@@H]2C(=O)O[C@@H](c3ccccc3)[C@@H](c3ccccc3)N2[C@@H](c2ccc(OCCOC(=O)[C@@H]3C[C@@H]4C(=O)N[C@@H](CC(C)C)C(=O)N4[C@@H]3c3ccc(O)cc3)cc2)[C@]12C(=O)Nc1ccccc12 | 1.58 | 0.105 | 0.257 | 0.426 (inactive) | 1.26 | 1.3 | 0.671 | 1.3 | 0.675 | -0.233 | 1.12 | -1.47 | 0.701 | 2.5 | 0.137 | 0.0044 | 0.14 | 0.938 | 1.75 | 1.6
6 | O=C1C2C=CC(C(O)CCc3ccccc3)N(Nc3ccccc3F)C2C(=O)N1c1ccccc1 (stereo not given) | 1.17 | 0.909 | 1.09 | -0.0383 (inactive) | 1.25 | 1.31 | 0.359 | 1.31 | -0.242 | 1.04 | 1.29 | -0.83 | -0.208 | 0.611 | 0.11 | 0.229 | 0.13 | 1.03 | 1 | 0.324
